# FadD28 binding: inhibitors of FadD28 bisubstrate probe binding, primary screen, biochemical, fluorescence polarization, single point. inhibition, % at 12.5 µM. hit rate 0.22% among 360,000. AID 588549, 2011; in the data active = inhibition above about 8.5%, passing the limit was not always enough
# Mtb UGM inh: M. tuberculosis UGM enzyme inhibitors, primary screen, biochemical, fluorescence polarization, single point; purified UGM, fluorescence polarization probe displacement; inhibition, % at 10 µM; hit rate 0.06% among 320,000; AID 504406, 2011; in the data active = inhibition above about 10%, passing the limit was not always enough
# Target sequence (P9WIQ1 whole entry, looked up): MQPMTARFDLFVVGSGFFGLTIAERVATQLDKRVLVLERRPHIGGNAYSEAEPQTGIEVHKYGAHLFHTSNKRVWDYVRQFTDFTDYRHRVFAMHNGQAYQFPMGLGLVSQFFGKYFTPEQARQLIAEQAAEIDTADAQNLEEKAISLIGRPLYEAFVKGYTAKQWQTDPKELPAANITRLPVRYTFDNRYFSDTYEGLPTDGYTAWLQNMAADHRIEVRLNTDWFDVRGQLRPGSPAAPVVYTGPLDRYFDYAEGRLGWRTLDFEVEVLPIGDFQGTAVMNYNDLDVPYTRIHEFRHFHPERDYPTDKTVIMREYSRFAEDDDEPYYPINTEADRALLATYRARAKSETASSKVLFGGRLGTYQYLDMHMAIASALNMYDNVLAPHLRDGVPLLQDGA
# RecA intein inh: Mtb RecA intein splicing inhibitors, primary screen, biochemical, fluorescence, HTS; Protein RecA (Mycobacterium tuberculosis (strain ATCC 25618 / H37Rv)), P9WHJ3; cell-free RecA intein splicing; inhibition, % (no concentration beside the values); hit rate 0.75% among 290,000; in the data active = inhibition above about 30%;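 also: 0% = vehicle wells and 100% = reference inhibitor control wells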
# BJeLR lethal: MLPCN primary cell-based screen for lethality selective to Ras in HRASV12 cells | hit rate 0.17% among 300,000 | inhibition, % (test concentration not listed) | BJeLR (HRASV12) viability, CellTiter-Glo ATP luminescence, 48 h; in the data active = inhibition above about 50%
# PrP 5UTR inh: inhibition of PrP 5' UTR reporter expression; cell-based PrP 5' UTR mRNA reporter, plate reader; inhibition, % (no concentration beside the values); hit rate 0.35% among 340,000; in the data active = inhibition above about 52%; also: 0 = median of the neutral control wells
# Rv3671c inh: Rv3671c serine protease inhibitors, primary screen, biochemical, fluorescence polarization, M. tuberculosis H37Rv; inhibition, % at 5.96 µM; hit rate 0.048% among 320,000; in the data active = inhibition above about 38%;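 also: extracellular domain of Rv3671c used as enzyme; 0% = enzyme with DMSO and 100% = no enzyme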
# * = called active by the depositor; i = inactive; · = not tested or not shown. In the library only some 1.3% were active in any assay of this set; here they are far more common.
SMILES,FadD28 binding,Mtb UGM inh,RecA intein inh,BJeLR lethal,PrP 5UTR inh,Rv3671c inh
COc1ccccc1Cn1c(=S)[nH]c2cc(C(=O)N3CC(C)CC(C)C3)ccc2c1=O (configuration not stated),-1,·,·,·,·,·
CC(SC(C)C(=O)NN=Cc1cccc(F)c1)C(=O)NN=Cc1cccc(F)c1 (configuration not stated),-4,·,·,·,-19,·
CC(=O)Nc1ccc(S(=O)(=O)c2ccnc3cc(Cl)ccc23)cc1,0,·,·,·,·,·
Cc1cc(Br)c2c(c1)/C(=C/C(=O)c1cccs1)C(=O)N2,-4,-2,78*,3,-24,-9
CC1(C(=O)NS(=O)(=O)c2ccc(C#N)cc2)CCN1C(=O)Cc1cc(F)ccc1F (configuration not stated),-4,·,·,·,·,·
Cc1cccc(NC(=O)/C=C/c2ccc([N+](=O)[O-])s2)c1,-3,1,-4,83*,-45,-6
COc1ccccc1/C=C1\SC(=S)N(CCC(=O)NCCCn2ccnc2)C1=O,-1,1,3,78*,-1,-7
S=C(Nc1ccc2nsnc2c1)N1CCCCCC1,-1,-2,55*,-5,-33,-162
NC(=O)c1ccsc1NC(=O)COC(=O)Cc1ccccc1[N+](=O)[O-],-4,·,·,·,·,·
CCOc1ccccc1Nc1nnc(Cc2ccccc2Cl)c(=O)[nH]1,-2,-1,31*,10,-5,-4
CCCCC1CC(=O)NC1(C(=O)OCC)C(=O)OCC (configuration not stated),-2,·,·,·,-20,·
COc1ccccc1/C=C/c1onc(C)c1S(=O)(=O)N1CCC(C(=O)NC2CCCCCC2)CC1,0,3,3,-5,-11,-6
COc1cc(OC)cc(-c2nnc(Sc3ccc(C=O)cc3[N+](=O)[O-])o2)c1,·,0,52*,7,·,7
COC(=O)N/N=C/c1ccc(OC(=O)/C=C/c2ccco2)cc1,-2,-1,-1,-11,·,-4
CC(C)Nc1nc(Cl)nc(N(C#N)CN2C(=O)c3ccccc3S2(=O)=O)n1,-1,0,23,-2,-5,-14
C[C@@H]1CN([C@H](C)CO)S(=O)(=O)c2ccc(C#Cc3ccccc3F)cc2O[C@H]1CN(C)C(=O)c1ccc2c(c1)OCO2,-4,·,·,·,·,·
O=C(NCC1CCCCC1)c1csc([C@@H]2O[C@H](CO)[C@H](O)[C@H](O)[C@H]2O)n1,0,·,·,·,·,·
O=C(O)c1ccc([N+](=O)[O-])c2c1C(=O)c1ccccc1C2=O,-1,5,47*,-3,-11,-4
O=S(=O)(c1ccc(F)cc1)N1CCN(CC2CC3C=CC2C3)CC1 (configuration not stated),2,1,3,-10,-12,5
Cc1ccnc(Sc2ccc([N+](=O)[O-])cn2)n1,-2,1,5,-5,-15,4
Cn1nc(C(=O)Nc2cc(Cl)ccc2N2CCCC2)c2ccccc2c1=O,-3,17*,·,·,4,-13
COc1ccc(NC(=O)Nc2ccc3c(c2)C(=O)N([C@H](C)CO)C[C@H](C)[C@@H](CN(C)S(=O)(=O)c2ccc(OC)cc2)O3)cc1,9.4*,1,·,·,-17,3
CCCCS/C(=C(/C#N)C(N)=O)c1cc2c([nH]1)CCCC2,-1,1,36*,2,0,-7
CCOc1cc(/C=C2/C(=N)N3C(=NC2=O)SN=C3S(=O)(=O)C(C)C)ccc1OC(=O)c1ccco1,-4,-1,32*,-7,-9,-11
Cc1ccccc1CS(=O)(=O)c1nnc([C@H](CC(C)C)NC(=O)OC(C)(C)C)o1,0,0,52*,-2,-14,2
SMILES,FadD28 binding,Mtb UGM inh,RecA intein inh,BJeLR lethal,PrP 5UTR inh,Rv3671c inh
O=C(/C=C/c1cccs1)Nc1scc(-c2ccccc2)c1C(=O)O,7,·,47*,15,-34,·
COC(=O)Cc1cc(=O)[nH]c(/N=C(\N)Nc2ccc(C(C)C)cc2)n1,-4,-1,0,-2,-27,1
CC(C)[C@H](NC(=O)c1ccco1)C(=O)Nc1ccc(N2CCCCCC2)cc1,-2,·,·,·,·,·
CCOC(=O)N1CCC2(CC1)C(C#N)=C(N)Oc1n[nH]c(CSc3ccc(C)cc3)c12,-8,1,51*,0,-32,5
CCOC(=O)c1c(NC(=O)COC(=O)c2ncc(Cl)c(Cl)c2Cl)sc(C(=O)N(C)C)c1C,-4,1,38*,-3,-2,3
COC(=O)/C(=C1/Oc2cc(C)oc(=O)c2S1)C(F)(F)F,-4,-1,44*,12,0,2
O=c1c2ccccc2nc2c3ccccc3c3nncn3n12,-1,·,0,4,-12,·
N=C1/C(=C\c2ccc(OC(=O)c3ccc(F)cc3)cc2)C(=O)N=C2SC(N3CCOCC3)=NN12,-1,0,39*,5,-23,4
CC[C@]12c3[nH]c4ccc(Cl)cc4c3CCN1C(=O)[C@@H](CC(=O)NC/C=C(\C)CCC=C(C)C)C[C@@H]2C(=O)N1CCN(C(=O)c2ccco2)CC1,-2,·,·,·,-4,·
CCCCN(CCCNC(=O)c1ccc2c(c1)NC(=O)CN2C)c1ccccc1,-3,·,·,·,·,·
CCCc1c(C)c2c(C)[nH]nc2oc1=O,0,-1,41*,-4,-23,-2
CCOC(=O)Cc1c(C)c2c(C)[nH]nc2oc1=O,-3,-2,39*,1,-11,-4
O=C(NCCc1ccc2c(c1)OCCO2)c1cc(S(=O)(=O)N2CCCC2)ccc1Br,0,·,·,·,-4,·
CCN1C(=O)[C@H]2[C@@H](c3ccc(OC)cc3)N[C@]3(CCCN(Cc4ccc(Br)cc4)C3=O)[C@H]2C1=O,-2,·,·,·,·,·
Cc1ccccc1S(=O)(=O)N1CCN(c2ccc3c(c2)C2CC3CCN2C(=O)OCc2ccccc2)CC1 (configuration not stated),-2,·,·,·,·,·
COc1cc(-c2ccc(Nc3ccccc3C(=O)O)c(OC)c2)ccc1Nc1ccccc1C(=O)O,78*,·,·,·,-14,·
C1=C\CCC2(OCCO2)C2(CC/1)OCCO2,-2,·,·,·,·,·
COC(=O)c1cc(Cl)ccc1NCC(N)c1ccccc1 (configuration not stated),-2,·,·,·,·,·
O=C(Nc1ccc([N+](=O)[O-])cc1)C(c1ccccc1)c1ccccc1,1,·,·,·,·,·
C[C@H](CO)N1C[C@H](C)[C@@H](CN(C)Cc2ccc(C(=O)O)cc2)Oc2ncc(Br)cc2C1=O,-1,·,·,·,·,·
CCc1cccc2c(C(=O)CSc3nncn3-c3ccc(OC)cc3)c[nH]c12,14*,0,1,-4,-32,-6
COc1ccc(N2C(=O)NC(=O)/C(=C/c3ccc([N+](=O)[O-])s3)C2=O)cc1,35*,0,5,1,·,-16

# High-throughput results from PubChem.
